High-throughput results as filed in PubChem BioAssay.
AmpC detergent = inhibitors of E. coli AmpC beta-lactamase with detergent; AID 485294; Potency, µM (doses to about 114 µM), for the others: top-dose activity change, negative = inhibition, hits mostly inhibitors; 370,000 tested, 0.041% active; AmpC hydrolysis of nitrocefin, absorbance 480 nm, 0.01% Triton; P00811;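 further: 0% = no-compound wells and -100% = no-enzyme wells; nearly all actives have a fitted effect of over 25% in size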
Target sequence (P00811 whole entry, looked up): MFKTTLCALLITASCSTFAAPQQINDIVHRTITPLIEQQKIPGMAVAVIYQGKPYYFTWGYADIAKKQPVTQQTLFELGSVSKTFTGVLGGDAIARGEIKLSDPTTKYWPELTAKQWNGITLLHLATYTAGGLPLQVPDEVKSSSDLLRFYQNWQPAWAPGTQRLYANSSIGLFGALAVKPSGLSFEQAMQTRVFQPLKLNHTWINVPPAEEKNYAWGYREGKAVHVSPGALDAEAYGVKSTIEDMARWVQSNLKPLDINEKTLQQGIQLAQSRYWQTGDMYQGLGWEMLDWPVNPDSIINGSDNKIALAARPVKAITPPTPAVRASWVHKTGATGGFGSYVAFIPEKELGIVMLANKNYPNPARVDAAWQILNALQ
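AmpC (5.3 nM in the dispensed reagent) in 20 mM phosphate pH 7.0 with 0.01% (detergent screen) or 0.0001% Triton X-100 was preincubated with compounds for 15 min at room temperature. Nitrocefin was then added from an 800 uM solution, and hydrolysis was followed at 480 nm.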
AmpC inh no detg = AmpC beta-lactamase inhibition without detergent. P00811. AmpC nitrocefin hydrolysis, absorbance 480 nm, 0.0001% Triton. Potency, µM (highest dose often 57.1 µM), for the others: top-dose activity change, negative = inhibition, most hits filed as inhibitors. 330,000 tested, 0.52% active. AID 485341;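 further: plate controls were no compound for no effect and no enzyme for full effect; nearly all actives have a fitted effect of over 20% in size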
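20 mM phosphate pH 7.0 + 0.01% (detergent screen) or 0.0001% Triton X-100; 5.3 nM AmpC reagent; cpd preinc 15 min RT; nitrocefin (800 uM stock) to start; A480 q20 s × 4 min; Activity was normalised to no-enzyme and no-compound control wells.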
Pf growth 48h = P. falciparum growth inhibition at 48 hours (one generation) | P. falciparum luciferase growth in erythrocytes, 48 h | Potency, µM (doses to about 28.7 µM), inactives show at the highest dose activity change, negative = inhibition, most hits filed as inhibitors | 310,000 tested, 5.9% active | AID 504832
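Read-out is firefly luciferase luminescence from an integrated reporter in P. falciparum, so falling signal marks reduced parasite growth. Infected erythrocytes were at 2% hematocrit and 0.1% parasitemia (final) in Albumax-supplemented RPMI 1640.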
AMA1 RON2 block = AMA1-RON2 (P. falciparum) interaction inhibition | AlphaScreen AMA1-biotinylated RON2 peptide binding | AID 720542 | Potency, µM (doses to about 58.2 µM), without a hit: at the highest dose activity change, negative = inhibition, most hits filed as inhibitors | 360,000 tested, 0.2% active;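 further: 0% = vehicle wells and -100% = peptide control; nearly all actives have a fitted effect of over 45% in size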
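AMA1 (3D7) with his tag at 25 nM final met compounds first, then biotinylated RON2 peptide at 25 nM; detection used donor plus acceptor beads, 10 µg/mL apiece, read by AlphaScreen after 30 min at room temperature.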
HCV inhibitor = blocks hepatitis C virus. Huh7.5.1 HCVcc-Cre infection, luciferase reporter, 44 h. Potency, µM (top dose mostly 41.8 µM), for the others: at the highest dose activity change, negative = inhibition, usual class: inhibitors. 340,000 tested, 3.4% active. AID 651820
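Antiviral activity was scored by luciferase reporter output from cells infected with HCVcc-Cre (~0.5 moi) in presence of compound, 44 h infection period, cells seeded 1,000/well 4 h prior.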
Pf growth 96h = P. falciparum growth inhibition at 96 hours | Potency, µM (titrated, usually from 28.7 µM), without a hit: top-dose activity change, negative = inhibition, hits mostly inhibitors | 320,000 tested, 6.9% active | P. falciparum luciferase reporter growth, 96 h | AID 504834
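P. falciparum expressing integrated firefly luciferase grown in erythrocytes (2% hematocrit, 0.05% parasitemia final) with compounds for 96 hours at 37 C, 5% CO2. Growth inhibition read as loss of luminescence after adding luciferase detection reagent.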
Active calls of the source: *; ? = inconclusive; . = no result shown; ! = not active in a repeat. Hits are enriched below; roughly 11% of the tested compounds scored in any of these assays. The call rests on the fitted dose curve; in most records, active means well fitted curve in the direction sought with a large enough effect; inconclusive means small, poorly fitted or top-dose-only effect, or another doubt; inactive means no such curve, though single readings can be large; an effect the other way counts as inactive or inconclusive. Unless noted, on the % scale 0 is the no-effect control and ±100 the full control effect; potency means the concentration at half of the fitted maximal effect.

SMILES	AmpC detergent	AmpC inh no detg	Pf growth 48h	AMA1 RON2 block	HCV inhibitor	Pf growth 96h
O=C(CCCn1nnnc1CN1CCOCC1)N1CCC(c2ccc(F)cc2)C1 (centres undefined)	4%	57%	-36%	-3%	0%	7.4µM*
CCN(CC)CCNC(=O)C(=O)NCC(c1ccc2c(c1)OCO2)N1CCOCC1 (centres undefined)	-7%	.	.	.	.	.
O=C(Cn1ncn2c(cc3cc(F)ccc32)c1=O)NC1CCCCC1	9%	.	.	.	.	.
CCOc1ccc(/C=C/C(=O)Nc2sc3c(c2C(=O)OC)C(C(=O)OC)CC3)cc1 (centres undefined)	-7%	.	.	.	.	.
COc1cc(Cl)c(NS(=O)(=O)c2ccc3[nH]c(=O)ccc3c2)c(OC)c1	-3%	.	.	.	.	.
O=C(O)c1ccccc1-c1ccc(/C=C2\SC(=O)N(c3ccccc3)C2=O)o1	-11%	-12%	98%	-3%	4%	?
CCOc1ccc(S(=O)(=O)N2CCOCC2)cc1NC(=O)C1CSC2(C)CCC(=O)N12 (centres undefined)	?	30%	-7%	4%	12%	-5%
CC(C)Oc1ccc(S(=O)(=O)N2CCOCC2)cc1NC(=O)C1=COCCO1	?	-13%	?	-2%	23%	12µM*
CCOc1ccc(-n2nc3c(SCCN4CCCC4)nnc(C)c3c2C)cc1	-6%	-15%	?	-19%	10µM*	-6%
COc1ccc(NC(=O)Cn2c(=O)n(Cc3ccccc3Cl)c(=O)c3cc(OC)c(OC)cc32)cc1OC	23%	.	.	.	.	.
COc1ccc(C(=O)N/C(=C\c2cn(S(=O)(=O)N(C)C)c3ccccc23)C(=O)NCCCn2ccnc2)cc1	0%	160%	12µM*	18%	7%	24%
Cc1ccccc1Nc1ncnc2c1c(-c1ccccc1)cn2-c1ccc(F)cc1	0%	.	.	.	.	.
CCOCCCNC(=O)CSc1nc2nc(C)c(Cc3ccccc3)c(C)n2n1	6%	37%	1%	9%	2%	4.7µM*
OCCC1CN(C2CCSCC2)CCN1C1CCCC1 (centres undefined)	7%	-22%	-4%	-2%	13%	-12%
CC(=O)Nc1ccc(N(CC(O)Cn2c3ccccc3c3ccccc32)S(=O)(=O)c2ccc(C)cc2)cc1 (centres undefined)	-4%	13%	9.3µM*	-20%	?	-1%
O=C(CCl)N(c1ccccc1)c1ccccc1	2%	-12%	1.7µM*	-16%	8.9µM*	4.1µM*
COc1ccc(-c2sc3cc4c(cc3c2-c2ccc3c(c2)OCCO3)OCO4)cc1	.	-20%	.	0%	23%	.
CCOC(=O)c1c(C)[nH]c(C(=O)OCC(=O)Nc2sccc2C(N)=O)c1C	-7%	-29%	4.7µM*	18%	2.8µM*	?
O=C(N/N=C/c1ccccc1O)C1CC(=O)N(c2ccc(Cl)cc2)C1 (centres undefined)	?	-28%	12µM*	123%	?	77%
Cc1n(Cc2ccccc2)c2ccccc2[n+]1Cc1ccccc1	?	-4%	1.3µM*	5%	-13%	425%
CCN(CC)S(=O)(=O)c1cccc(NC(=O)c2cc3ccccc3o2)c1	-8%	-27%	?	-12%	10µM*	?
Cc1ccnc(SCC(=O)N2CCc3ccccc32)n1	-4%	-4%	77%	-17%	18%	290%
COCCN(Cc1cc2cc(C)cc(C)c2nc1Cl)C(=O)Nc1ccccc1	0%	2%	?	-1%	?	0%
O=C(NNC(=O)C1CCN(Cc2ccccc2)CC1)c1cccc(Cl)c1	2%	?	0%	7%	10µM*	0%
CC(C)N=C(N)/N=C(\N)Nc1ccc(Cl)cc1	.	.	2.9µM*	.	.	0.36µM*
SMILES	AmpC detergent	AmpC inh no detg	Pf growth 48h	AMA1 RON2 block	HCV inhibitor	Pf growth 96h
COc1cccc2c1Oc1ncccc1N(C(=O)CCC(=O)NC(C)C)C2	6%	.	.	.	.	.
Cc1ccc(C(=O)N2CCN3C(=O)c4ccccc4C23c2ccccc2)cc1 (centres undefined)	3%	25%	?	-7%	-1%	?
Cc1cccc(-c2n[nH]c(=S)n2/N=C/c2ccco2)c1	-12%	-50%	36%	72%	13%	39%
CCc1cc(=O)oc2cc(OCC(=O)N(CC)CC)c(Cl)cc12	4%	-1%	.	4%	-9%	10µM*
COc1cc(C(C(=O)NCc2ccccc2)N(Cc2ccco2)C(=O)c2cnccn2)cc(OC)c1OC (centres undefined)	-12%	80%	9.3µM*	-10%	20%	9%
Cc1ccc(-n2nc3c(=O)n(CC(=O)NCCc4ccco4)nc(C)c3c2C)cc1	3%	-10%	25%	2%	-6%	8.3µM*
OCCN1CCN(CC/C=C2/c3ccccc3Sc3ccc(C(F)(F)F)cc32)CC1	-7%	306%	6.6µM*	-30%	0.89µM*	8.3µM*!
CC1(C)CC(NC(=O)c2cccc(S(=O)(=O)Nc3cccc(Cl)c3)c2)CC(C)(C)N1	-17%	-3%	13µM*	0%	6%	4.7µM*
Cc1ccc(NC(=S)NC(=O)C2CCCC2)cc1C	0%	3.2µM*	20%	39%	-20%	?
Cc1[nH]n(-c2ccccc2)c(=O)c1-c1ccccc1	-14%	-25%	?	-5%	-8%	-11%
Cc1cc(F)ccc1NC(=O)C1CCC(CNS(=O)(=O)c2ccc3c(c2)CCCC(=O)N3)CC1 (centres undefined)	0%	.	.	.	.	.
COc1cccc(CNC(=O)CN2C(=O)N(c3cccc(Cl)c3)S(=O)(=O)c3ccccc32)c1OC	7%	.	.	.	.	.
CCN(CC)CCCN(C(=O)c1ccccc1F)c1nc(-c2ccc(OC)cc2)cs1	?	92%	4.1µM*	8%	?	-30%
CC(C)CN(CC(C)C)S(=O)(=O)N1CCC(C(=O)NC2CCCCCCC2)CC1	2%	-10%	?	4%	6%	12µM*
COc1ccc(Cl)cc1N1C(=O)CN(Cc2cc(OC)c(OC)c(OC)c2)C1=S	-12%	96%	3.3µM*	-8%	16µM*	37%
COc1ccccc1NC(=O)CSc1nc(-c2ccc(C(C)(C)C)cc2)c(C#N)c(=O)[nH]1	15%	.	.	.	.	.
N=c1c2ccccc2nc2n1CCCCCCCCCCC2	.	.	.	12%	13µM*	.
CCOC(=O)C1CCCCN1Cc1cccc(C(F)(F)F)c1 (centres undefined)	7%	4%	.	-2%	10%	-23%
O=C(CSc1nc2c([nH]c3ccccc32)c(=O)n1-c1ccccc1F)Nc1ccccc1C(F)(F)F	8%	.	.	.	.	.
